According to PubChem BioAssay (Tox21):
Results filed as inconclusive are left out. Entries that show only a call come without a potency. Activity calls are given as the source filed them. The call rests on the fitted dose curve; in most records, active means well fitted inhibition curve with a large enough effect in the repeat runs; inconclusive means weak or mixed curves; inactive means flat fitted curve, though single readings scatter.

The compounds below were run against Luciferin 4-monooxygenase (Photinus pyralis) (UniProt P08659) (assay: qHTS assay to identify small molecule inhibitors of firefly luciferase (AID 1224835; further: nearly all actives have a fitted effect of over 25% in size)). Conditions: purified P. pyralis luciferase, luminescence inhibition; series mostly up to 115 µM.
Luciferin 4-monooxygenase (Photinus pyralis), sequence (P08659 whole entry, looked up): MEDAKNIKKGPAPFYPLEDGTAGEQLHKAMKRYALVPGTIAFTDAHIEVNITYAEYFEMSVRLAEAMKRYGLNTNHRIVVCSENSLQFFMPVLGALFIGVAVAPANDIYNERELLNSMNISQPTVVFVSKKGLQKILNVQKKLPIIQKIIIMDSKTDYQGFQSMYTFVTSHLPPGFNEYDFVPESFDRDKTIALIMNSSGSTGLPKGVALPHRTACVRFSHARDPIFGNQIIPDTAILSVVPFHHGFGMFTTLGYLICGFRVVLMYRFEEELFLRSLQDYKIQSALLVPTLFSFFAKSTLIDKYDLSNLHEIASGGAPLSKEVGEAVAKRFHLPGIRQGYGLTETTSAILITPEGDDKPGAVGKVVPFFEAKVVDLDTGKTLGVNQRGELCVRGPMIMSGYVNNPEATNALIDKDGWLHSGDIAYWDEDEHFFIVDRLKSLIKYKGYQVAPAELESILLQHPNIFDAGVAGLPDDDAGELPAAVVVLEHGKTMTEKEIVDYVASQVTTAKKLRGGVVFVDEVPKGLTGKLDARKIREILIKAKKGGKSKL
Outline: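 Inhibition of purified Photinus luciferase is measured by luminescence. Substrate levels (D-luciferin, ATP) sit at their KM values. Each compound is tested in a concentration series.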
Potency means the concentration at half of the fitted maximal effect.

**Q.** Which Potency does the source give for `CC(C)(C)c1ccc(S)cc1` here?
**A.** inactive

**Q.** With `CC(=O)[C@@]1(O)CC[C@H]2[C@@H]3C[C@H](C)C4=CC(=O)CC[C@]4(C)[C@H]3CC[C@@]21C` as the compound, how does the Potency read?
**A.** inactive

**Q.** `C#CCOC(=O)[C@@H](C)Oc1ccc(Oc2ncc(Cl)cc2F)cc1` was tested. Which Potency did it give?
**A.** inactive

**Q.** Which Potency does the source give for `N#CCc1cccc(C(F)(F)F)c1` here?
**A.** inactive

**Q.** `CN(C)CC[C@@H](c1ccc(Br)cc1)c1ccccn1` was tested. Which Potency did it give?
**A.** inactive

**Q.** For `CC1=CC(=O)/C(=C(/C)O)C(=O)O1`, which Potency is on record?
**A.** inactive

**Q.** `O=C(NN1CCCC1)NS(=O)(=O)c1ccc(Cl)cc1` was tested. Which Potency did it give?
**A.** inactive

**Q.** For `Nc1nc(N)c(-c2ccccc2)s1`, which Potency is on record?
**A.** inactive

**Q.** With `Oc1ccc(C(O)CNCCCCCCNCC(O)c2ccc(O)c(O)c2)cc1O` (stereo unspecified) as the compound, how does the Potency read?
**A.** inactive

**Q.** `O=C(CC(=O)c1ccccc1)c1ccccc1` was tested. Which Potency did it give?
**A.** 6.06 µM (active)

**Q.** For `OC(CCN1CCCCC1)(c1ccccc1)C1CCCCC1` (stereo unspecified), which Potency is on record?
**A.** inactive

**Q.** With `O=C1Nc2cc(Cl)ccc2Oc2ccccc21` as the compound, how does the Potency read?
**A.** inactive

**Q.** For `CC(=O)/C=C/C1C(C)=CCCC1(C)C` (stereo unspecified), which Potency is on record?
**A.** inactive

**Q.** How did the Potency turn out when `Oc1ccc(O)c2c(O)cccc12` was run?
**A.** inactive

**Q.** How did the Potency turn out when `CCCCCOC(=O)COc1cc(N2C(=O)C3=C(CCCC3)C2=O)c(F)cc1Cl` was run?
**A.** inactive

**Q.** `Cn1c(NCCN(CCO)CCCc2ccc([N+](=O)[O-])cc2)cc(=O)n(C)c1=O` was tested. Which Potency did it give?
**A.** inactive

**Q.** For `C=CC(C)(CCC=C(C)C)OC(=O)c1ccccc1` (stereo unspecified), which Potency is on record?
**A.** inactive

**Q.** For `O=S1(=O)c2cccc3cccc(c23)N1CCCN1CCN(c2ccc(F)cc2)CC1`, which Potency is on record?
**A.** inactive

**Q.** For `Cc1ncsc1CCO`, which Potency is on record?
**A.** inactive

**Q.** With `Cc1cc(C)c(S(=O)(=O)O)cc1N=Nc1cc(S(=O)(=O)O)c2ccccc2c1O` as the compound, how does the Potency read?
**A.** 1.42 µM (active)

**Q.** With `CCCCCOC(=O)c1ccc(O)cc1` as the compound, how does the Potency read?
**A.** 36 µM (active)
